For 34 molecules, ΔTm results are on record in ChEMBL document CHEMBL5308504, “Tm Shift (DSF) assay results for EUbOPEN Chemogenomics Library” (2023).

This experiment has as its target Bromodomain-containing protein 4 (Homo sapiens) (UniProt O60885). Conditions: Compound concentration 20.0 uM, Protein concentration 2.0 uM, Result type QC Liability.
In the case of `C=CC(=O)N1CCC[C@@H](n2nc(-c3ccc(Oc4ccccc4)cc3)c3c(N)ncnc32)C1`, the ΔTm was -4.44 °C. Under `C[C@]12CC[C@@H]3c4ccc(C(N)=O)cc4CC[C@H]3[C@@H]1CC=C2c1cncc(F)c1` stands 0 °C; under `C[C@H](CCC(=O)O)[C@H]1CC[C@H]2[C@@H]3CC[C@@H]4C[C@H](O)CC[C@]4(C)[C@H]3CC[C@]12C`, -7.72 °C.

Regarding `O=C(NCCN1CCC2(CC1)C(=O)NCN2c1cccc(F)c1)c1ccc2ccccc2c1`, the ΔTm is -0.54 °C. Under `CCOP(=O)(OCC)C(=Cc1cc(C(C)(C)C)c(O)c(C(C)(C)C)c1)P(=O)(OCC)OCC` stands -3.19 °C; under `CCN1C(=O)C(c2cccc(C(=O)O)c2)C(=O)N(c2ccccc2)c2cc(C(F)(F)F)ccc21` (centres undefined), -0.84 °C; under `CO[C@@H](C)CN1CC[C@]2(C)c3cc(O)ccc3C[C@H]1C2(C)C`, -1.9 °C. For the molecule `O=C1CCC(N2Cc3cc(CNC(=O)C(F)(F)c4ccc(Cl)cc4)ccc3C2=O)C(=O)N1` (centres undefined), the ΔTm was -1.23 °C.

As to `CCCn1cc(-c2cc(C3C(=O)N(CC)c4ccc(C(F)(F)F)cc4N(c4ccccc4)C3=O)cc(OC)c2O)cn1` (centres undefined), the ΔTm came to 1.56 °C. For `CS(=O)(=O)c1ccc(-c2cnc(N)c(C(=O)Nc3ccccc3)n2)cc1` the value was 0.79 °C; for `CO[C@H](C)CN1CC[C@]2(C)c3cccc(O)c3C[C@H]1C2(C)C`, -1.2 °C. For `Cn1ncc(-c2nc(N[C@H]3CC[C@H](N)CC3)ncc2Cl)c1CC1CC1` the value was -0.39 °C. For the molecule `Cc1cc(Cl)ccc1S(=O)(=O)NC[C@H]1C2CCC(CC2)[C@@H]1/C=C\CCCC(=O)O`, the ΔTm was -1.69 °C. For `CNC(=O)c1cc(C(=O)NC2CC2)cn(Cc2ccccc2)c1=O` the value was -1.08 °C. On to `COc1ccc(OC(=O)N(CC(=O)O)Cc2ccc(OCCc3nc(-c4ccccc4)oc3C)cc2)cc1`, for which the ΔTm was -4.38 °C. For `C=C[C@@]12CCc3cc(O)ccc3[C@H]1CC[C@@]1(C)[C@H]2CC[C@@H]1O` the value was 0.82 °C. Under `CCN(CC)CCO[C@H]1CC[C@@]2(C)C(=CC[C@@H]3[C@@H]2CC[C@]2(C)C(=O)CC[C@@H]32)C1` stands -1.53 °C; under `OCC1OC(n2cnc3cc(Cl)c(Cl)cc32)C(O)C1O` (centres undefined), 0.7 °C. Under `Cc1nnc2n1-c1sc3c(c1C(c1ccccc1Cl)=NC2)C[C@H](C(=O)N1CCOCC1)C3` stands -0.46 °C.

As for `N[C@H](C(=O)O)[C@@H]1CC(Cl)=NO1`, the shift in melting temperature (ΔTm) is -0.13 °C. Under `COc1nc2ccc([C@@](O)(c3ccc(Cl)cc3)c3cncn3C)cc2c(Cl)c1Cc1ccc(-n2cccn2)cc1` stands -0.83 °C; under `CC[C@H]1[C@@H](O)[C@@H]2[C@H](CC[C@]3(C)[C@@H]([C@H](C)CCC(=O)O)CC[C@@H]23)[C@@]2(C)CC[C@@H](O)C[C@@H]12`, -3.05 °C. Under `COc1ccc(-n2nc(C(F)(F)F)cc2-c2ccc(Cl)cc2)cc1` stands -1.21 °C. In the case of `Cc1nnc2n1-c1sc3c(c1C(c1ccccc1Cl)=NC2)C[C@@H](C(=O)N1CCOCC1)C3`, the ΔTm was found to be 1.2 °C.

As for `COP(=O)(CCC(N)C(=O)O)Oc1cccc(CC(=O)O)c1` (centres undefined), the ΔTm is -0.52 °C. Under `CN1CCN(C(=O)Cc2ccc(N/C(=C3\C(=O)Nc4cc(Cl)ccc43)c3ccccc3)cc2)CC1` stands -3.18 °C; under `C[C@H](CCC(=O)O)[C@H]1CC[C@H]2[C@@H]3[C@@H](O)C[C@@H]4C[C@H](O)CC[C@]4(C)[C@H]3CC[C@]12C`, -2.97 °C; under `Cc1ccc2c(N)c(C(=O)NC3CCc4cc(N5CC6CCC(C5)N6)ccc4C3)sc2n1` (centres undefined), -0.53 °C. With `CNc1nc(-c2cc(C(=O)N3CCN(Cc4ccc(Cl)cc4)CC3)c(Cl)cn2)cs1`, the ΔTm is 0.71 °C. For `Cc1nnc2n1-c1sc3c(c1C(c1ccccc1Cl)=NC2)CC(C(=O)N1CCOCC1)C3` (centres undefined) the value was 0.62 °C.

With `C=CC(=O)Nc1cc(-c2nn(C3CCC(N4CCN(C(C)=O)CC4)CC3)c3ncnc(N)c23)ccc1Oc1ccccc1` (centres undefined), the ΔTm was -0.22 °C. For `C[C@@H]1CC[C@@]2(OC1)O[C@H]1[C@@H](O)[C@H]3[C@@H]4CC[C@H]5C[C@@H](O[C@@H]6O[C@H](CO)[C@H](O[C@@H]7O[C@H](CO)C(O)[C@H](O[C@@H]8OC[C@@H](O)[C@H](O)[C@H]8O)[C@H]7O[C@@H]7O[C@H](CO)[C@H](O)[C@H](O[C@@H]8O[C@H](CO)[C@@H](O)[C@H](O)[C@H]8O)[C@H]7O)[C@H](O)[C@H]6O)[C@H](O)C[C@]5(C)[C@H]4CC[C@]3(C)[C@H]1[C@@H]2C` (some centres undefined) the value was -1.87 °C; for `CCC(=O)O[C@@H](OP(=O)(CCCCc1ccccc1)CC(=O)N1C[C@H](C2CCCCC2)C[C@H]1C(=O)O)C(C)C` (some centres undefined), -0.8 °C; for `C=CC(=O)Nc1ccc2[nH]c(=O)n(C3CCN(Cc4ccc(-c5ccc6c(c5)NC(=O)CO6)cc4)CC3)c2c1`, 0.27 °C.

The term ΔTm denotes the shift of the melting midpoint relative to a reference.
